Test results reported in PubChem BioAssay (NCI).
This is part of a sample that, as a whole, favours compounds with a hit. Of some 83,000 tested, about 20% had one in any assay.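 Each cell line was grown in a 96-well plate and treated with one concentration of compound for 48 hours. Values below 10 were considered active.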 The source made the active and inactive calls.

What was measured:
Assay in all cases: NCI-60 one-dose screen, 48 h (100 = growth as untreated, 0 = no growth, -100 = all killed)
Conditions in all cases: 10 µM unless noted
NCI-H23 lung = test system: NCI-H23 lung
NCI-H226 lung = test system: NCI-H226 lung
NCI-H322M lung = test system: NCI-H322M lung
HOP-62 NSCLC = test system: HOP-62 NSCLC
NCI-H460 lung = test system: NCI-H460 lung
NCI-H522 lung = test system: NCI-H522 lung
A549/ATCC NSCLC = test system: A549/ATCC NSCLC
786-0 renal = test system: 786-0 renal
COLO 205 colon = test system: COLO 205 colon
DU-145 prostate = test system: DU-145 prostate
K-562 leukemia = test system: K-562 leukemia
MALME-3M melanoma = test system: MALME-3M melanoma
MDA-MB-231 breast = test system: MDA-MB-231 breast
RXF 393 renal = test system: RXF 393 renal
SF-268 CNS = test system: SF-268 CNS
SF-295 CNS = test system: SF-295 CNS
SF-539 CNS = test system: SF-539 CNS
UACC-257 melanoma = test system: UACC-257 melanoma
M14 melanoma = test system: M14 melanoma

Measured: growth

C#C[C@]1(O)CC[C@H]2[C@@H]3CC=C4c5sc(-c6cccc(Br)c6)nc5CC[C@]4(C)[C@H]3CC[C@@]21C
inactive: NCI-H23 lung 82.9% | NCI-H226 lung 97.9% | NCI-H322M lung 73.5% | HOP-62 NSCLC 91.5% | NCI-H460 lung 78.1% | NCI-H522 lung 62.3% | A549/ATCC NSCLC 81.2% | 786-0 renal 51.9% | COLO 205 colon 118% | DU-145 prostate 88.6% | MALME-3M melanoma 100% | MDA-MB-231 breast 79.9% | RXF 393 renal 37.3% | SF-268 CNS 72.4% | SF-295 CNS 55.5% | SF-539 CNS 37.6% | UACC-257 melanoma 80.7% | M14 melanoma 69.3%
active: K-562 leukemia 6.54%

CN(C)N1C(=O)c2c(Cl)c(Cl)c(Cl)c(Cl)c2C1=O
inactive: NCI-H23 lung 96.9% | NCI-H226 lung 103% | NCI-H322M lung 112% | HOP-62 NSCLC 108% | NCI-H460 lung 110% | NCI-H522 lung 94.2% | A549/ATCC NSCLC 104% | 786-0 renal 103% | COLO 205 colon 111% | DU-145 prostate 120% | K-562 leukemia 98.4% | MALME-3M melanoma 123% | MDA-MB-231 breast 115% | RXF 393 renal 112% | SF-268 CNS 106% | SF-295 CNS 123% | SF-539 CNS 118% | UACC-257 melanoma 104% | M14 melanoma 101%

Cn1cnc([N+](=O)[O-])c1S(=O)(=O)Oc1ccccc1
inactive: NCI-H23 lung 101% | NCI-H226 lung 91.6% | NCI-H322M lung 109% | HOP-62 NSCLC 96.1% | NCI-H460 lung 105% | A549/ATCC NSCLC 106% | 786-0 renal 95.2% | DU-145 prostate 70.4% | K-562 leukemia 31.8% | MDA-MB-231 breast 99.4% | RXF 393 renal 74.1% | SF-268 CNS 101% | SF-295 CNS 110% | SF-539 CNS 93.8% | UACC-257 melanoma 90.9% | M14 melanoma 53.1%
active: NCI-H522 lung -75.7% | COLO 205 colon -16.9% | MALME-3M melanoma -60.9%

O=c1c2cc(Cl)ccc2oc2ccc(OCCCCCN3CCCCC3)cc12
inactive: NCI-H23 lung 75.1% | NCI-H226 lung 86.7% | NCI-H322M lung 89.7% | HOP-62 NSCLC 88.9% | NCI-H460 lung 10.2% | NCI-H522 lung 36.2% | A549/ATCC NSCLC 32.3% | 786-0 renal 35.4% | COLO 205 colon 10.6% | DU-145 prostate 74.6% | MALME-3M melanoma 74.9% | MDA-MB-231 breast 46.1% | RXF 393 renal 60.9% | SF-268 CNS 73.1% | SF-295 CNS 75.5% | SF-539 CNS 58.3%
active: K-562 leukemia 2.44% | UACC-257 melanoma -26.2% | M14 melanoma -67.4%

COc1ccc2c(c1)N(Cc1ccc(Cl)cc1)CCC2N1CCCC1=O (stereo not given)
inactive: NCI-H23 lung 52.7% | NCI-H226 lung 46.5% | NCI-H322M lung 39.9% | HOP-62 NSCLC 52.4% | NCI-H460 lung 39.1% | NCI-H522 lung 32% | A549/ATCC NSCLC 44.4% | 786-0 renal 48.6% | COLO 205 colon 67.3% | DU-145 prostate 43.9% | K-562 leukemia 47.4% | MALME-3M melanoma 39.8% | MDA-MB-231 breast 61.8% | RXF 393 renal 39.4% | SF-268 CNS 59.2% | SF-295 CNS 28.3% | SF-539 CNS 48.5% | UACC-257 melanoma 63.6% | M14 melanoma 60.9%

CN(C)c1nc(-c2cccs2)n2nc(-c3ccc(Cl)cc3)cc2n1
active: NCI-H226 lung -25.5% | HOP-62 NSCLC -39.5% | NCI-H460 lung -1.56% | 786-0 renal -40.7% | SF-295 CNS -5.01%
inactive: NCI-H23 lung 61.9% | NCI-H322M lung 11.8% | NCI-H522 lung 39.9% | A549/ATCC NSCLC 10.9% | COLO 205 colon 39.1% | DU-145 prostate 72.2% | K-562 leukemia 73.7% | MALME-3M melanoma 57.6% | MDA-MB-231 breast 19.3% | RXF 393 renal 13.3% | SF-268 CNS 55% | SF-539 CNS 47.5% | UACC-257 melanoma 79.6% | M14 melanoma 61.4%

CN1C(=O)NC(Cc2c[nH]c3c(Cl)cccc23)C1=O (stereo not given)
inactive: NCI-H23 lung 102% | NCI-H226 lung 93.8% | NCI-H322M lung 120% | HOP-62 NSCLC 107% | NCI-H460 lung 112% | NCI-H522 lung 96.4% | A549/ATCC NSCLC 102% | 786-0 renal 109% | COLO 205 colon 105% | DU-145 prostate 123% | K-562 leukemia 101% | MALME-3M melanoma 141% | MDA-MB-231 breast 117% | RXF 393 renal 92.1% | SF-268 CNS 110% | SF-295 CNS 109% | SF-539 CNS 98.4% | UACC-257 melanoma 116% | M14 melanoma 108%

COc1ccc(C(=O)OC2C(OC3C(O)COC(O[C@H]4C[C@H]5[C@@H]6CC=C7C[C@@H](O)CC[C@]7(C)[C@H]6CC[C@]5(C)[C@H]4[C@H](C)C(=O)CCC(C)C)C3OC(N)=O)OCC(O)C2O)cc1 (stereo not given in full)
inactive: NCI-H23 lung 23.3% | NCI-H322M lung 53.7% | A549/ATCC NSCLC 11.3% | DU-145 prostate 32.8%
active: NCI-H226 lung -1.18% | HOP-62 NSCLC -22.2% | NCI-H460 lung -35.7% | NCI-H522 lung -68.7% | 786-0 renal -59.4% | COLO 205 colon -58% | K-562 leukemia -45.4% | MALME-3M melanoma -34.3% | MDA-MB-231 breast -5.1% | RXF 393 renal -64.9% | SF-268 CNS -14.2% | SF-295 CNS -67.2% | SF-539 CNS -80% | UACC-257 melanoma -63.6% | M14 melanoma -78.6%

CC(C)OC1OC(OC(C)C)C(OC(C)C)OC1OC(C)C (stereo not given)
inactive: NCI-H23 lung 94.9% | NCI-H226 lung 99.9% | NCI-H322M lung 98.1% | HOP-62 NSCLC 123% | NCI-H460 lung 104% | NCI-H522 lung 70.9% | A549/ATCC NSCLC 92.4% | 786-0 renal 99.4% | COLO 205 colon 112% | DU-145 prostate 112% | K-562 leukemia 92.5% | MALME-3M melanoma 119% | MDA-MB-231 breast 91.8% | RXF 393 renal 127% | SF-268 CNS 96.5% | SF-295 CNS 109% | SF-539 CNS 105% | UACC-257 melanoma 92.2% | M14 melanoma 99.2%

O=C(Nc1ccc(Br)cc1)Nc1cccc(Br)c1
inactive: NCI-H23 lung 18.4% | NCI-H226 lung 53.1% | NCI-H322M lung 55.4% | HOP-62 NSCLC 56.6% | NCI-H460 lung 12.2% | A549/ATCC NSCLC 32.1% | 786-0 renal 68.6% | COLO 205 colon 28.1% | DU-145 prostate 30.7% | MALME-3M melanoma 60.2% | MDA-MB-231 breast 66.6% | RXF 393 renal 105% | SF-268 CNS 69% | SF-295 CNS 28.1% | SF-539 CNS 76.6% | UACC-257 melanoma 36.3% | M14 melanoma 24.1%
active: NCI-H522 lung -28.5% | K-562 leukemia 4.34%

C#CCO[C@H]1CC[C@H](OCC#C)[C@@H]2[C@H]1[C@H]1C[C@@H]3[C@@]4(C)CCC[C@@](C)(C(=O)OC)[C@@H]4CC[C@@]23C=C1C(C)C
inactive: NCI-H23 lung 64.3% | NCI-H226 lung 81.7% | NCI-H322M lung 88.5% | HOP-62 NSCLC 77.5% | NCI-H460 lung 104% | A549/ATCC NSCLC 57.1% | COLO 205 colon 83.5% | DU-145 prostate 94.3% | K-562 leukemia 79.7% | MDA-MB-231 breast 65% | RXF 393 renal 94.9% | SF-268 CNS 81.1% | SF-295 CNS 92.7% | SF-539 CNS 70.9% | UACC-257 melanoma 56% | M14 melanoma 93.8%
active: NCI-H522 lung -66.5% | 786-0 renal -23.5% | MALME-3M melanoma -41.7%

Cc1cc([N+](=O)[O-])c(C)cc1N
inactive: NCI-H23 lung 103% | NCI-H226 lung 101% | NCI-H322M lung 107% | HOP-62 NSCLC 103% | NCI-H460 lung 109% | NCI-H522 lung 77.5% | A549/ATCC NSCLC 104% | 786-0 renal 103% | COLO 205 colon 121% | DU-145 prostate 115% | K-562 leukemia 100% | MALME-3M melanoma 104% | MDA-MB-231 breast 90.3% | RXF 393 renal 105% | SF-268 CNS 105% | SF-295 CNS 109% | SF-539 CNS 105% | UACC-257 melanoma 109% | M14 melanoma 104%

Cc1cc(O)c2cc3c(O)c(O)ccc3cc2c1
inactive: NCI-H23 lung 101% | NCI-H226 lung 115% | NCI-H322M lung 119% | HOP-62 NSCLC 120% | NCI-H460 lung 125% | NCI-H522 lung 88.6% | A549/ATCC NSCLC 117% | 786-0 renal 91.5% | COLO 205 colon 123% | DU-145 prostate 105% | K-562 leukemia 90.8% | MALME-3M melanoma 109% | MDA-MB-231 breast 95.2% | RXF 393 renal 107% | SF-268 CNS 135% | SF-295 CNS 109% | SF-539 CNS 100% | UACC-257 melanoma 132% | M14 melanoma 128%

CC[C@H](C)[C@H](N)C(=O)O
inactive: NCI-H23 lung 111% | NCI-H226 lung 96.5% | NCI-H322M lung 96.9% | HOP-62 NSCLC 102% | NCI-H460 lung 108% | NCI-H522 lung 101% | A549/ATCC NSCLC 103% | 786-0 renal 112% | COLO 205 colon 103% | DU-145 prostate 106% | K-562 leukemia 122% | MALME-3M melanoma 103% | MDA-MB-231 breast 97.7% | RXF 393 renal 96.8% | SF-268 CNS 105% | SF-295 CNS 104% | SF-539 CNS 100% | UACC-257 melanoma 119% | M14 melanoma 105%

CC(=O)Cc1ccccn1
inactive: NCI-H23 lung 104% | NCI-H226 lung 98% | NCI-H322M lung 110% | HOP-62 NSCLC 108% | NCI-H460 lung 105% | NCI-H522 lung 92.5% | A549/ATCC NSCLC 104% | 786-0 renal 101% | COLO 205 colon 133% | DU-145 prostate 107% | K-562 leukemia 100% | MALME-3M melanoma 106% | MDA-MB-231 breast 105% | RXF 393 renal 119% | SF-268 CNS 98.7% | SF-295 CNS 84.1% | SF-539 CNS 99.7% | UACC-257 melanoma 103% | M14 melanoma 102%
